Experimental data from PubChem BioAssay AID493169 (National Center for Advancing Translational Sciences (NCATS), 2011).
Records with an inconclusive call do not appear. A number with no mark means an inactive call. The source made the active and inactive calls. Calls follow the shape of the dose curve; as a rule, active = well fitted inhibition curve with a large enough effect; inconclusive = small, poorly fitted or top-dose-only effect; inactive = flat fitted curve, though single readings scatter.

Assay: CHOP2 Reporter Counterscreen Assay for Inhibitors of Ubiquitin-specific Protease USP2a;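 also: activated enterokinase alone at 50 pM in a cell-free format rather than USP2a or CHOP2; nearly all actives have a fitted effect of over 55% in size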
Details: purified enterokinase, fluorogenic substrate, 485/531 nm; series mostly up to 38.3 µM; activity change, negative = inhibition: at the top concentration
Method in brief: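 Fluorescence (485/531 nm) read 10 min after adding 25nM reporter substrate to 50 pM activated EK preincubated 30 min RT with compound; Tris pH 8.0/CaCl2/CHAPS buffer. Data normalized to buffer-alone inhibition; concentration-response curves fitted.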
% is scaled to controls: 0 for no effect and ±100 for the full control effect; potency is read from the fitted curve at half-maximal effect.

In the case of `COc1ccc(NC(=O)c2cc(-c3ccco3)nc3ccccc23)cc1S(=O)(=O)N1CCOCC1`, the Potency is reported as 5.62 µM (active).
In the case of `O=C(Nc1ccc(N2CCCC2)cc1)c1ccc(Br)cc1`, the Potency is reported as 5.01 µM (active).
With `O=C(Nc1cccc(S(=O)(=O)NC2=NCCC2)c1)c1cc(-c2ccco2)nc2ccccc12` the Potency was 1.78 µM (active).

In order of falling “activity change, negative = inhibition” value:
1. CCOc1cc(N2CCOCC2)c(OCC)cc1NC(=O)Cc1cn2ccsc2n1  5.43%
2. O=C(CN1CCC(O)CC1)N1c2ccccc2C=Cc2ccccc21  4.57%
3. COC(=O)c1c(O)c2c([nH]c1=O)CCCC2  3.84%
4. c1ccc(-c2nc3nc4ccccc4nc3n2Cc2ccco2)cc1  3.7%
5. Cc1cc(C)c2c(N=CN(C)C)c(C(=O)N3CCN(c4ncccn4)CC3)sc2n1  3.03%
6. OCCN(Cc1ccccc1)c1ncnc2sccc12  2.84%
7. NC(=O)CC(NC(=O)Cc1ccc(Br)cc1)c1ccc(N2CCC(Cc3ccccc3)CC2)c([N+](=O)[O-])c1 (stereo not given)  2.37%
8. COC(=O)c1[nH]c2cc(OC)ccc2c1N  1.82%
9. O=C(NCc1ccccc1)C1CCC1  1.5%
10. CC(C)c1ccc(C2=C(O)c3ccccc3C(=O)C2=O)cc1  0.933%
11. COc1ccccc1NC(=O)N1CCN(c2ccccn2)CC1  0.312%
12. O=C1NCC(CN(c2ccccc2)c2ccccc2)O1 (stereo not given)  0.268%
13. COc1cc(C(=O)OCC(=O)Nc2c(F)c(F)c(F)c(F)c2F)cc(OC)c1OC  -0.4%
14. COCCn1c(SCC(=O)Nc2cc(C)on2)nnc1-c1ccccc1  -0.447%
15. CCC(C)(C(=O)NC1CCCCC1)N(C(=O)C1CCC(=O)N1)c1ccccc1 (stereo not given)  -1.78%
16. COc1ccccc1-c1nnc(SCC(=O)Nc2nc(-c3ccccc3)cs2)n1C  -2.53%
17. Cc1cc(C)n2nc(S(=O)(=O)NCCc3ccccc3)nc2n1  -2.84%
18. COC(=O)[C@@]12CCCCN1[C@H](c1ccc(-c3ccc(Cl)c(Cl)c3)cc1)[C@H]1C(=O)N(C)C(=O)[C@H]12  -3.03%
19. CC(C)(C)C1CCc2nc(NC(=O)Cc3cn4ccsc4n3)sc2C1 (stereo not given)  -4.53%
20. COc1c(/C=C2\SC(=Nc3ccccc3Cl)NC2=O)cccc1[N+](=O)[O-]  -9.15%
21. COc1ccccc1-n1c(SCC(=O)Nc2ccc(C)cc2)nc(O)cc1=O  -9.74%
22. Cc1cccc(Nc2nc(NCc3ccco3)c3ccccc3n2)c1  -15.7%
